About 83,000 compounds went through this panel and 20% of them were active in at least one assay; those are over-represented in the sample as a whole.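 For each line, cells grew in 96-well plates with the test compound present at a single concentration for 48 hours.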 Values without a mark were called inactive. The source made the active and inactive calls. How the source made its calls: active means growth percent below 10; inactive means the rest.
Key:
Assay in all cases: NCI-60 one-dose screen, 48 h (100 = growth as untreated, 0 = no growth, -100 = all killed)
[1] = test system: RPMI-8226 leukemia; details: 10 µM unless noted
[2] = test system: OVCAR-8 ovarian; details: 10 µM unless noted
[3] = test system: OVCAR-5 ovarian; details: 10 µM unless noted
[4] = test system: OVCAR-4 ovarian; details: 10 µM unless noted
[5] = test system: IGROV1 ovarian; details: 10 µM unless noted
[6] = test system: OVCAR-3 ovarian; details: 10 µM unless noted
[7] = test system: HS 578T breast; details: 10 µM
[8] = test system: T-47D breast; details: 10 µM unless noted
[9] = test system: BT-549 breast; details: 10 µM unless noted
[10] = test system: MDA-MB-435 melanoma; details: 10 µM unless noted
[11] = test system: SW-620 colon; details: 10 µM unless noted
[12] = test system: MCF7 breast; details: 10 µM unless noted
[13] = test system: HCT-116 colon; details: 10 µM unless noted
[14] = test system: HCC-2998 colon; details: 10 µM unless noted
[15] = test system: KM12 colon; details: 10 µM unless noted
[16] = test system: SK-OV-3 ovarian; details: 10 µM unless noted
[17] = test system: NCI/ADR-RES ovarian; details: 10 µM unless noted

Compound	growth [1]	growth [2] [%]	growth [3] [%]	growth [4]	growth [5] [%]	growth [6]	growth [7] [%]	growth [8] [%]	growth [9] [%]	growth [10]	growth [11] [%]	growth [12]	growth [13]	growth [14]	growth [15]	growth [16] [%]	growth [17]
Clc1ncnc2scc(C3COc4ccccc4O3)c12 (stereo not drawn)	95.7%	92.8	94.4	92.8%	121	106%	92.3	78.2	70	97.5%	93.3	76.7%	86.2%	87.7%	104%		
O=C(/C=C/c1ccccc1)n1c(-c2ccccc2)nc2ccccc21	105%	98.9	95.7	101%		111%	104	97.3	112	99.9%	102	97.5%	109%		104%	110	104%
CCCCCCCCCCCC1=NC(C)(C)CN1C(C)(C)CO	1.29% (active)	69.4	73.2	64.4%	53.2	76.7%	81.2	45.3	76.6	-25.2% (active)	10.8	24.3%	8.08% (active)	-75.5% (active)	-10.2% (active)		65%
O=C(CSc1ccc(Cl)cc1)Nc1ccc(-c2nc3ccccc3s2)c(Cl)c1	38.5%	50.8	99.1	57.6%	69.4	-10.9% (active)	79.1	34.4	95.2	77.9%	65.9	47.7%	19.7%	81.1%	23%		62%
COc1cc(C2CC(c3cccc(Nc4ccnc5cc(Cl)ccc45)c3)=NN2c2ccccc2)cc(OC)c1OC (stereo not drawn)	53.1%	69.6	99.8	124%	76.4	90.6%	63.6	42.9	88.6	24.4%	37.8	60.6%	64.8%	91.8%	40.7%	101	
O=C1C=CC(=O)N1CO	112%	110	101	130%	109	113%	108	132	116	127%	115	104%	104%	107%	128%		129%
CC1=C(C(=O)Nc2ccc(F)cc2)C(c2ccccc2)C2=C(CC(C)(C)CC2=O)N1 (stereo not drawn)	41.3%	73.3	90.7		84.3	70%	82.5	63.6	91.1	90.3%	89.7	67.1%	73.6%	103%	84.5%	97.2	79.7%
N#Cc1c(N)c(C(=O)c2ccc3c(c2)OCCO3)n2c1CCCC2	4.91% (active)	31.5	57.9	81.2%	10.8		36.3	29.2	52.9	-48.8% (active)	19.3	18.1%	18.6%	59.6%	24.1%	31.3	8.36% (active)
CC1CN(CCCOC(=O)Nc2ccc(Cl)cc2)CCN1C(C)(C)C (stereo not drawn)	100%	104	105	111%	100	104%	116	90	101	102%	110	99%	100%	101%	106%		99.6%
CN(C)c1ccc(Nc2c3ccccc3nc3ccccc23)cc1	17.2%	23.5	43.7	1.57% (active)		-11.7% (active)	25.2	11.1	44.5	19.4%	13.6	5.1% (active)	5.58% (active)	0.72% (active)	18%	22	12.5%
